# Experimental data as given in PMC5540273 (PLoS ONE, 2017).
# System: T1, DCAMKL1
# T1 construct: gene DCLK1
# Conditions: concentration: 1 μM, replicates: in singlicate; n = 1
# 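Also: KINOMEscan kinase panel screen.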
row,Compound,%Inh [%]
1,COc1cccc(C2=C(Nc3cc(Cl)c(O)c(Cl)c3)C(=O)NC2=O)c1 [SB-390767],11
2,Cc1ccccc1Cn1ccn2c(=O)cc(N3CCOCC3)nc12 [GSK2269905],0
3,Fc1ccc(-c2nn3cccc(F)c3c2-c2ccncc2)cc1 [GW475620],0
4,Cc1nccc(-c2c(-c3ccc(F)cc3)ncn2CCCN2CCOCC2)n1.Cl [SB-282975],0
5,Cc1cccc2c(-c3ccncn3)c(-c3ccc(F)cc3)nn12 [GW515532],0
6,COc1ccc(Nc2nccc(NCCNC(=O)Nc3cc(C)ccc3C)n2)cc1 [GSK1379899],0
7,Nc1nccc(-c2c(-c3ccc(F)cc3)ncn2C2CCN(Cc3ccccc3)CC2)n1 [SB-219980],0
8,CS(=O)(=O)Cc1ccc(Nc2nccc(-c3c(-c4cccc(NC(=O)C5CCCCC5)c4)nn4ncccc34)n2)cc1 [GSK350559],0
9,Cc1ccc(NC(=O)Nc2ccc(Cl)c(C(F)(F)F)c2)cc1-c1ccc(C(=O)Nc2ccncc2)cc1 [GSK1398470],0
10,O=c1cc(N2CCOCC2)nc2n(Cc3ccccc3F)ccn12 [GSK2297428],57
11,O=C(Nc1n[nH]c2nc(-c3ccco3)c(Br)cc12)C1CCN(Cc2ccccc2)C1.O=C(O)[C@H](O)[C@@H](O)C(=O)O (stereo not drawn) [SB-742034],14
12,CCn1c(-c2c(N)noc2C)nc2cnccc21 [SB-737856],5
13,Cn1cnc2c(N)ncnc21 [SKF-97623],0
14,O=C(Nc1n[nH]c2cc(-c3ccsc3)ccc12)C1CC1 [SB-732932],0
15,CN1c2ccc(-c3ccc(C(N)=O)cc3)cc2-c2[nH]ncc2S1(=O)=O,7
16,Cl.Cl.Cl.N#Cc1ccc(CCNc2nccc(-c3cccc(CN4CCNCC4)c3)n2)cc1 [GSK2137462],14
17,Cn1cncc1C(=O)NC1CCN(c2ccnc(Nc3ccc(F)cc3)n2)C1 (stereo not drawn) [GSK1379717],0
18,CS(=O)(=O)CCNCc1nc(-c2ccc3ncnc(Nc4ccc5c(cnn5Cc5ccccc5)c4)c3c2)cs1.Cl.Cl [GW569716],9
19,Cc1cnc(N)c(/C=C/c2cncc(C(=O)NCCc3ccc(Cl)cc3Cl)c2)c1.Cl [GSK190937],4
20,CNCc1ccc2nc(NC(=O)c3ccc(C(C)(C)C)cc3)cn2c1,15
21,CNc1cc(-c2ccc3c(N)n[nH]c3c2)nc(N)n1 [GSK2224810],16
22,CNc1nc(-c2ccc3c(N)n[nH]c3c2)cc(N2C[C@@H](C(=O)Nc3ccccc3)CC[C@H]2C)n1 [GSK2298859],53
23,COc1ccc(Nc2nccc(N3CCC(NC(=O)c4cc5ccccc5s4)C3)n2)cc1 (stereo not drawn) [GSK1379738],14
24,COc1ccc(CSc2nnc(-c3ccc4nccn4c3)o2)cc1C(F)(F)F,8
